Molecules are shown by their SMILES. This is part of a sample that, as a whole, favours compounds with a hit. Of some 83,000 tested, about 20% had one in any assay.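 The test compound was applied at a single concentration to cells in 96-well plates for 48 hours, and percent growth was recorded.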 A number with no mark means an inactive call. Active and inactive are the calls of the source. How the source made its calls: active means growth percent below 10; inactive means the rest.

These results are taken from PubChem BioAssay (NCI).

Assay in all cases: NCI-60 one-dose screen, 48 h (100 = growth as untreated, 0 = no growth, -100 = all killed)
Conditions in all cases: 10 µM unless noted

Assay [1] relates to NCI-H23 lung.
In assay [2] the test system is NCI-H226 lung.
In assay [3] the test system is NCI-H322M lung.
Assay [4] has as its system HOP-62 NSCLC.
For assay [5], the system named is NCI-H460 lung.
In assay [6] the test system is HOP-92 NSCLC.
Assay [7] relates to NCI-H522 lung.
Assay [8] relates to A549/ATCC NSCLC.
The test system of assay [9] is 786-0 renal.
Assay [10] concerns DU-145 prostate.
For assay [11], the system named is K-562 leukemia.
Assay [12] relates to MALME-3M melanoma.
Assay [13] deals with MDA-MB-231 breast.
Assay [14] concerns RXF 393 renal.
The subject of assay [15] is SF-268 CNS.
Assay [16] concerns SF-295 CNS.
Assay [17] deals with SF-539 CNS.
Assay [18] deals with UACC-257 melanoma.
The subject of assay [19] is M14 melanoma.
For assay [20], the system named is COLO 205 colon.

As for `COc1cc2oc(-c3cccc(NC(=O)[C@@H](N)C(C)C)c3)cc(=O)c2c(OC)c1OC`, the growth in assay [1] was 103%; in assay [2], 107%; in assay [3], 102%; in assay [4], 103%; in assay [5], 103%; in assay [6], 91.9%. In addition, the growth in assay [7] is 92.7%; in assay [8] it was 94.6%; in assay [9], 87.1%; in [10], 105%; in assay [11] it was 105%; in assay [12], 110%. Besides, the growth in [13] was 99.2%; in assay [14], 107%; in assay [15] it was 107%; in [16] it was 96.7%; in [17], 95.9%; in assay [18], 108%. For the same molecule, in [19], the growth is 111%.
`Cc1cc(NS(=O)(=O)c2ccc(NC(=O)CSc3nc4ccccc4c(=O)n3-c3ccccc3)cc2)no1`: the growth is 92.2% in [1]; 93.4% in assay [2]; 83.9% in [3]; 98.5% in assay [4]; 108% in assay [5]; 88.6% in [6]. The growth in assay [7] is 91.9%; in assay [8] it was 101%; in [9], 104%; in [10], 108%; in [11] it was 54.1%; in assay [12] it was 94.7%. The growth in assay [13] was 98.7%; in [14] it was 93.8%; in [15] it was 98.9%; in assay [16], 99.2%; in assay [17], 95.3%; in assay [18], 98.4%. Further, in assay [19], the growth is 90.3%.
In the case of `COc1ccc2c(c1)c(-c1nn3cc(-c4ccncc4)nc3s1)cn2C`, the growth in assay [1] is 88.7%; in assay [2], 88.6%; in assay [3], 85.4%; in assay [4], 67%; in assay [5], 53.1%; in [6], 11.6%. The growth is 68.9% in assay [7]; 98.7% in assay [8]; 93% in [9]; 81.5% in assay [20]; 93.9% in assay [10]; 28.4% in assay [11]. The growth in assay [12] is 89.9%; in assay [13], 77%; in [14], 83.2%; in assay [15], 79%; in [16] it was 75.3%; in assay [17], 84%. Further, the growth was 116% in assay [18] and 107% in assay [19].
Turning to `CC(C)C(/C=C/c1[nH]ncc1-c1cc(Cl)ccc1O)N1CCOCC1` (stereo unspecified), the growth in assay [1] is 96.7%; in assay [2], 85.2%; in assay [3], 88.7%; in assay [4] it was 92.3%; in [5], 105%; in assay [6], 88.4%. Besides, the growth is 95.8% in assay [7]; 96.7% in assay [8]; 101% in assay [9]; 100% in [10]; 82.3% in assay [11]; 106% in [12]. Moreover, the growth in assay [13] was 106%; in assay [14], 88.3%; in [15], 88.5%; in [16] it was 96%; in assay [17] it was 97.5%; in assay [18], 103%. Also, the growth in assay [19] was 97.5%.
Turning to `Cc1csc(/N=C(N)/N=C(\N)c2cccnc2)n1`, the growth was 78% in assay [1]; 85.4% in assay [2]; 87.2% in [3]; 74.1% in assay [4]; 62.3% in assay [5]; 51.7% in assay [6]. Also, the growth was 54.4% in assay [7]; 82% in [8]; 90.6% in assay [9]; 81.8% in [20]; 96.8% in assay [10]; 42.4% in assay [11]. In addition, the growth in [12] was 60.7%; in assay [13], 86.9%; in [14], 89.7%; in [15] it was 77.2%; in assay [16], 48.4%; in assay [17] it was 79.5%. The growth in assay [18] was 95.5%; in assay [19], 51.6%.
As for `COc1ccc(C(C)=C(c2ccc(OCCN(C)C)cc2)c2ccc(OCCN(C)C)cc2)cc1`, the growth was -13.7% (active) in assay [1]; -7.67% (active) in assay [2]; -2.39% (active) in assay [3]; -15.8% (active) in [4]; -14.8% (active) in [5]; -43.6% (active) in assay [6]. The growth is -60.1% (active) in [7]; -3.07% (active) in assay [8]; -88.5% (active) in assay [9]; -73% (active) in assay [20]; 20% in assay [10]; -67.4% (active) in assay [11]. Moreover, the growth in assay [12] is -74.4% (active); in assay [13], -52.2% (active); in assay [14] it was -79.1% (active); in assay [15] it was -12% (active); in assay [16] it was -70.2% (active); in [17], -79.4% (active). Further, the growth in [18] was -70.4% (active); in assay [19] it was -85.8% (active).
Consider `COc1ccc2[nH]cc(-c3nc(N)nnc3-c3cn(C)c4ccc(Br)cc34)c2c1`, for which the growth in assay [1] is 43.9%; in [2], 34.7%; in assay [3], 53.7%; in [4], 38.9%; in [5], 15.1%; in [6], 44%. For the same molecule, the growth in [7] is 7.41% (active); in assay [8], 35.6%; in assay [9] it was 24.1%; in assay [10], 48.8%; in [11] it was 5.19% (active); in assay [12], 42.2%. Besides, the growth is 48.1% in assay [13]; 5.35% (active) in assay [14]; 39.4% in [15]; 20.1% in [16]; 18.1% in assay [17]; 46.8% in assay [18]. For the same molecule, in [19], the growth was 5.3% (active).
